The values that follow come from the OligoGym collection.
Also: reference of the scale not given here.

One assay has as its target TNPO2. Put plainly: pooled miR-30 sensor sort-seq; sequence = guide strand. The settings on record: shRNA.
The sequence TTGTCTTCGTCCTTGAGCTCAT returned a sensor-assay potency score (higher = more potent) of 0.165. Sequence TTTTCCAGCAGTGTCTTGGGTG returned a sensor-assay potency score (higher = more potent) of -0.0437. On the same count and under the same terms, under TTGACACCGATCATCATGCAGA stands -0.349; under TTGTTCTTGAGGATGAGGCCAC, -0.289; under TTGAAGAACTGCAGGAACTTGG, -0.371.

Regarding TCATCTTCTGACTTGAGTCTGG, the sensor-assay potency score (higher = more potent) is 0.0435. AATCTTATAAAACATGTCCCGA registered a sensor-assay potency score (higher = more potent) of -0.983. On the same count and under the same terms, in the case of TTCTCTAGAATTGCTGACCCAG it was -0.678; in that of TGAGTCTTTGAGCAGCTGCAGG, -1.5. The same measure, in the same setting: in the case of AATGTTGTTGAGACACTCCTGT it was 0.856.

In another assay the target is TOMM40L. The description is as above. The settings on record: shRNA.
Consider TCTGATAGTCTGTCATACCAGA, for which the sensor-assay potency score (higher = more potent) is -0.753.

TTATACCATAGAACACATCCAC: the sensor-assay potency score (higher = more potent) was -0.126. Still for that read-out and setting: in the case of TAGACGGTGCAGCTCATCGAAG it was -1.14.

TAGTCTGTCATACCAGAGCATG registered a sensor-assay potency score (higher = more potent) of -1.7. With TTTGGAACCTCTGATAGTCTGT, the sensor-assay potency score (higher = more potent) stood at 0.397.

For TGTGGTAGTAACTTGCATGGGC, the sensor-assay potency score (higher = more potent) is 1.17. Consider TATACCATAGAACACATCCACC, for which the sensor-assay potency score (higher = more potent) is -1.17. Sequence TACATCTTTGCATAGACGGTGC showed a sensor-assay potency score (higher = more potent) of 0.000587.

The sequence TTTCTCTAATGTTCAGACCTGG returned a sensor-assay potency score (higher = more potent) of -0.359. On the same count and under the same terms, in the case of TTACTATCCACCAAGCCTCTAA it was -0.326; in that of TAAGAGGTAAAGAAGCTCCTTC, 0.51. The same measure, in the same setting: under TACCAAATCCAGCACATCCAGG stands -1.16.

In another assay the target is TOP1MT. The assay is described as above. The settings on record: shRNA.
For TTTGCCTGGATCTTCGTCTGGA, the sensor-assay potency score (higher = more potent) stood at 0.141. TCATTGAAGAAGTTCTTCCGGA returned a sensor-assay potency score (higher = more potent) of 0.332.

On to TATTCATGATCTAACATCCTCC, for which the sensor-assay potency score (higher = more potent) was determined as 0.13. Same read-out and setting: under TTGTTGTGTATTCATGATCTAA stands -0.885; under TTCTTCTCCAGGACACTCCTGG, 0.134. For the sequence TTGTAGGTCCGGAACACCTTGG, the sensor-assay potency score (higher = more potent) is -0.571.

For TTTTGCTGTAGATCTTCTCCAC, the sensor-assay potency score (higher = more potent) is 0.12. In the case of TTCTGAACGCTCTCGGTCCAAG, the sensor-assay potency score (higher = more potent) is -1.34. Same read-out and setting: under TTGTTCTCCTCCTTGTCCGTGG stands -0.327.

TGTAGGATAAGATCTTAGCTGC showed a sensor-assay potency score (higher = more potent) of 0.167.

The sequence TTTTTCTTGGTGACCATCTAAA gave a sensor-assay potency score (higher = more potent) of -1.15. Still for that read-out and setting: in the case of TTGTCCACAAAGTATCTGTGGA it was 0.0397.

The target of the next assay is TP53I13. The description is as above. The settings on record: shRNA.
TTCAGCACAGCAGCCACTGTGT gave a sensor-assay potency score (higher = more potent) of -0.771. The same measure, in the same setting: in the case of TTGGCCTTCAAGCTCCCTGGGG it was -0.75; in that of TTGAACAGACACAGCCCCCTGG, 0.146; in that of TCGGAAGTTTCTGTGCAGCCGT, -0.684. In turn, TCGTGTGTAGGTCACTCTTGGT returned a sensor-assay potency score (higher = more potent) of -1.06.
